Test results as given in PubChem BioAssay (NCATS).
Results filed as inconclusive are left out. Active and inactive are the calls of the source. The call rests on the fitted dose curve; in most records, active means well fitted curve in the direction sought with a large enough effect; inconclusive means small, poorly fitted or top-dose-only effect, or another doubt; inactive means no such curve, though single readings can be large; an effect the other way counts as inactive or inconclusive.

Assays:
[1] = Cellular Toxicity (caspase-3) NIH 3T3 (AID 666);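 further: caspase signal read after 16 h compound exposure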
Procedure, shortened: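 Mouse NIH 3T3 fibroblasts (1000 cells/well) were treated with compound for 16 hr at 37°C in complete medium; caspase-3/7 activity was read by Caspase-Glo luminescence. Normalized to DMSO and 100 uM tamoxifen; AC50 from Hill fits.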

[2] = Cellular Toxicity (caspase-3) Renal Proximal Tubule (AID 667);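 further: cells exposed to compound for 16 hours at 37 °C before detection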
Procedure, shortened: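 In qHTS format, rat primary proximal tubule cells seeded at 1000 per well are exposed to compounds for 16 hours at 37 °C. An increase in Caspase-Glo 3/7 luminescence indicates caspase activation.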

[3] = MultiTox-Fluor Cytotoxicity Assay - LYMP1-001 - Dead Cells (AID 946)
Procedure, shortened: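 AC50 from Hill fit of concentration-response; data normalized to DMSO (basal) and 15 uM tetraoctylammonium bromide (100%). LYMP1-001 lymphoblastoid cells, 2500/well, 16 hr compound at 37 C; dead-cell protease fluorescence, Ex/Em 485/520.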

[4] = Cell Viability - LYMP1-002 - Assay at 16 hr (AID 948)
Procedure, shortened: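 Acute cytotoxicity is scored as a concentration-dependent fall in intracellular ATP in a human lymphoblastoid line (LYMP1-002) after 16 hr compound exposure at 37 C, measured by luciferase luminescence.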

[5] = MultiTox-Fluor Cytotoxicity Assay - LYMP1-002 - Live Cells (AID 955)
Procedure, shortened: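 Human lymphoblastoid LYMP1-002 cells, 2500/well in complete medium, rested 5 hr at 37 C, then exposed to compounds for 16 hr at 37 C. Live-cell protease cleavage of GF-AFC read by fluorescence (Ex/Em 405/510) after 60 min at room temperature; AC50 from Hill fits.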

[6] = MultiTox-Fluor Cytotoxicity Assay - LYMP1-003 - Dead Cells (AID 961); further: nearly all actives have a fitted effect of over 70% in size
Procedure, shortened: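 Human lymphoblastoid LYMP1-003 cells (2500/well) were treated with compounds for 16 hr at 37 C in complete medium. Dead-cell protease release was read by bis-AAF-R110 fluorescence (Ex/Em 485/520). AC50 came from Hill fits, normalized to DMSO and 15 uM tetraoctylammonium bromide.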

[7] = MultiTox-Fluor Cytotoxicity Assay - LYMP1-003 - Live Cells (AID 962);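 further: cytotoxic hits lower the live-cell protease signal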
Procedure, shortened: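 LYMP1-003 human lymphoblastoid cells (2500/well) in complete medium were preincubated 5 hr at 37 C, then exposed to compounds for 16 hr at 37 C. Live-cell protease cleavage of GF-AFC read by fluorescence (Ex/Em 405/510); AC50 from Hill fits.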

[8] = Cell Viability - LYMP1-003 - Assay at 24 hr (AID 963)
Procedure, shortened: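 Human lymphoblastoid LYMP1-003 cells (2500/well) were rested 5 hr at 37 C, then exposed to compounds in complete medium for 24 hr at 37 C. Cellular ATP was quantified by CellTiter-Glo luminescence, and AC50 values came from Hill fits of concentration-response data.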

[9] = Cell Viability - LYMP1-003 - Assay at 40 hr (AID 964); further: series mostly up to about 92 µM; nearly all actives have a fitted effect of over 60% in size
Procedure, shortened: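 Human lymphoblastoid LYMP1-003 cells, 2500/well in complete medium, rested 5 hr at 37 C, then exposed to compounds for 40 hr at 37 C. Viability read as intracellular ATP by CellTiter-Glo luminescence; AC50 from Hill fits of concentration-response data.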

[10] = Cell Viability - LYMP2-003 (AID 965);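 further: cells exposed to compounds for 24 h before reading; nearly all actives have a fitted effect of over 50% in size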
Procedure, shortened: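 Acute cytotoxicity is scored as a concentration-dependent drop in intracellular ATP, measured by luciferase luminescence in human lymphoblastoid cells treated for 24 hours at 37 C. AC50 values derive from Hill-equation modelling.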

[11] = Cell Viability - LYMP2-005 (AID 967); further: series mostly up to about 92 µM
Procedure, shortened: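 qHTS viability screen in LYMP2-005 cells: 24 h at 37 C with compound, ATP luminescence via CellTiter-Glo, AC50 from Hill curves.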

[12] = Cell Viability - LYMP2-011 (AID 969); further: nearly all actives have a fitted effect of over 60% in size
Procedure, shortened: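 Human lymphoblastoid cells (2500/well) were plated in complete medium, preincubated 5 hr at 37 C, then exposed to compounds for 24 hr at 37 C. Intracellular ATP was read by CellTiter-Glo luminescence, and AC50 came from Hill-equation concentration-response fits.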

[13] = Cell Viability - LYMP2-015 (AID 971); further: nearly all actives have a fitted effect of over 55% in size
Procedure, shortened: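 Human lymphoblastoid cells (2500/well) in complete medium were preincubated 5 hr at 37 C, then compound-treated 24 hr at 37 C. Intracellular ATP was read by CellTiter-Glo luminescence after 30 min at room temperature; AC50 came from Hill-equation concentration-response fits.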

[14] = Cell Viability - LYMP2-017 (AID 972); further: series mostly up to about 92 µM; nearly all actives have a fitted effect of over 55% in size
Procedure, shortened: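 Human lymphoblastoid cells (2500/well) were seeded in complete medium, held 5 hr at 37 C, then exposed to compounds for 24 hr at 37 C. Intracellular ATP was read by CellTiter-Glo luminescence after 30 min at room temperature, with AC50 values from Hill-equation fits.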

[15] = Cell Viability - LYMP2-019 (AID 973); further: nearly all actives have a fitted effect of over 55% in size
Procedure, shortened: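 Human lymphoblastoid cells were seeded at 2500 cells/well, preincubated 5 hr at 37 C, then exposed to compounds for 24 hr at 37 C in complete medium. Intracellular ATP was measured by CellTiter-Glo luminescence; AC50 from Hill fits.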

[16] = Cell Viability - LYMP2-021 (AID 974);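 further: compound exposure lasts 24 hours at 37 °C; nearly all actives have a fitted effect of over 55% in size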
Procedure, shortened: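 Human lymphoblastoid cells (2500/well) were preincubated 5 hr at 37 C, then exposed to compounds for 24 hr at 37 C in complete medium. Intracellular ATP was read by CellTiter-Glo luminescence; AC50 came from Hill-equation fits of concentration-response data.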

[17] = Cell Viability - LYMP2-023 (AID 975)
Procedure, shortened: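 Human lymphoblastoid cells (2500/well) were preincubated 5 hr at 37 C, then exposed to compounds for 24 hr at 37 C in complete medium. Cellular ATP was read by CellTiter-Glo luminescence, and AC50 came from Hill-equation fits.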

[18] = Cell Viability - LYMP2-025 (AID 976); further: series mostly up to about 92 µM
Procedure, shortened: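 Human lymphoblastoid LYMP2-025 cells (2500/well) were pre-incubated 5 hr at 37 C, then treated with compounds for 24 hr at 37 C in complete medium. Viability was read as intracellular ATP by CellTiter-Glo luminescence; AC50 from Hill fits.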

[19] = Cell Viability - LYMP2-002 (AID 977); further: series mostly up to about 92 µM
Procedure, shortened: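 Luminescent ATP readout (CellTiter-Glo, 30 min room temperature) after 24 h compound exposure at 37 C of a human lymphoblastoid line, 2500 cells/well. AC50 values derived by standard Hill fitting of qHTS concentration-response data.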

[20] = Cell Viability - LYMP2-006 (AID 978); further: series mostly up to about 92 µM; nearly all actives have a fitted effect of over 60% in size
Procedure, shortened: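 Concentration-dependent loss of intracellular ATP in a human lymphoblastoid line after 24 hr treatment at 37 C was measured by CellTiter-Glo luminescence, with AC50 values obtained from standard Hill-equation modelling.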

Measured: Potency

O=C(O)c1ccccc1
inactive: all assays above

CCCCCCCCCCCCCC(=O)O
inactive: all assays above

COc1cc(/C=C/c2ccccc2)oc(=O)c1
inactive: all assays above

CC1=C2[C@H](/C=C(\C)C(=O)O)CC[C@@H](C)[C@H]2CC1
inactive: all assays above

COc1ccc(/C=C/c2cc(OC)cc(=O)o2)cc1
inactive: all assays above

C=C(C)C1CC=C(C)C(O)C1 (stereo not given)
inactive: all assays above

C=CCc1ccc(OC)c(OC)c1
inactive: all assays above

CCCCCCCCCCCC(=O)O
inactive: all assays above
